Reference: PubChem BioAssay (EPA / NIEHS)
Inconclusive results are not listed. Calls of active or inactive are those of the source. Rule for the calls: active = hit-call score of the fitted dose curve at least 0.9, where 1 is the maximum; inconclusive = response in the unintended direction; inactive = score below 0.9.

Test system: DIO1 (gene 1733)
Test: CCTE_GLTED_hDIO1: CCTE's human Deiodinase 1 (DIO1) Inhibition Assay, Great Lakes Toxicology and Ecology Division (GLTED) Lab (AID 2283987);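 note: isolated human DIO1 enzyme in a cell-free setup rather than cells; enzyme activity read as free iodide liberated from substrate via Sandell-Kolthoff colorimetry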
Procedure, shortened: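 Cell-free human DIO1 enzyme incubated 3 h with test chemical; iodide freed from substrate then measured by Sandell-Kolthoff absorbance. Run in triplicate; loss of signal relative to DMSO taken as inhibition.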

SMILES | AC50
CN(C)[C@@H]1C(=O)C(C(N)=O)=C(O)[C@@]2(O)C(=O)C3=C(O)c4c(O)cccc4[C@@](C)(O)[C@H]3C[C@@H]12 | 56.9 µM (active)
COP(=S)(OC)SCN1C(=O)c2ccccc2C1=O | 50.9 µM (active)
Oc1ccc2ccc3cccc4ccc1c2c34 | 100 µM (active)
CCCCCCCCn1sccc1=O | 54 µM (active)
CO[C@@H]1[C@H](OC(=O)NC(=O)CCl)CC[C@]2(CO2)[C@H]1[C@@]1(C)O[C@@H]1CC=C(C)C | 17.8 µM (active)

Target: Nucleoli Translocation, AR (gene 367) (UniProt P10275)
Sequence (P10275 whole entry, looked up): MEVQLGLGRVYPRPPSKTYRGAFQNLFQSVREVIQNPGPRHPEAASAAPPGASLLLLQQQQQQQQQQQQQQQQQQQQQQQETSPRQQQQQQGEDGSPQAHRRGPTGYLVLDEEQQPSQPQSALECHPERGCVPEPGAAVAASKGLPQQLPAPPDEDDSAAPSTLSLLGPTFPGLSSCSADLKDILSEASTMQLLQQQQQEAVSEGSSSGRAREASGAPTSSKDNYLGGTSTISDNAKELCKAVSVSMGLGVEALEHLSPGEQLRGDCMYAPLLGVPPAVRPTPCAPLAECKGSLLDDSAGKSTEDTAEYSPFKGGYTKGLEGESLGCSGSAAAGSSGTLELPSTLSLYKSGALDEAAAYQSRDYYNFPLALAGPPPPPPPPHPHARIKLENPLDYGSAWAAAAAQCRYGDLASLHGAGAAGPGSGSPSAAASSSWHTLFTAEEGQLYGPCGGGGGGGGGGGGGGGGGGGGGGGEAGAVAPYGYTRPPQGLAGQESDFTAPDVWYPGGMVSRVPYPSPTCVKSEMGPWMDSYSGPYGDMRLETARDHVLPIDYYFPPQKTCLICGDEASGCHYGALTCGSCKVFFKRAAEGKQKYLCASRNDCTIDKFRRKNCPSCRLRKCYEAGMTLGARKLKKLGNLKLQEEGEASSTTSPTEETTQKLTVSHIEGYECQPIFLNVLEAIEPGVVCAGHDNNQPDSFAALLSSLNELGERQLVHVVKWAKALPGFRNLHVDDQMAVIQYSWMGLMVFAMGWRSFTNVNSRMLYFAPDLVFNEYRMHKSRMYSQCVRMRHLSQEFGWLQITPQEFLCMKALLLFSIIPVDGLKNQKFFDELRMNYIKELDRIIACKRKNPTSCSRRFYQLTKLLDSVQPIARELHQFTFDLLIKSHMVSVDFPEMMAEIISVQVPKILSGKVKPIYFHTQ
Test: UPITT_HCI_U2OS_AR_TIF2_Nucleoli_Antagonist: University of Pittsburgh U2OS Androgen Receptor-Transcriptional Intermediary Factor 2 (AR-TIF2) Antagonism High Content Imaging Assay for Nucleoli Translocation (AID 2283997)
Procedure, shortened: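 U2OS cells expressing RFP-tagged human AR and GFP-tagged TIF2 were imaged by high-content fluorescence microscopy for red AR signal in the nucleolar region. Compounds were screened at 20 uM final (0.2% DMSO), with activity fitted relative to DHT as baseline.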

SMILES | outcome | AC50
CC(C)(O)c1cnn2c(-c3ccc(F)c(-c4c(F)cccc4C#N)c3)cnc2n1 | inactive | –
CCNS(=O)(=O)C(F)(F)C(F)(F)C(F)(F)C(F)(F)C(F)(F)C(F)(F)C(F)(F)C(F)(F)F | inactive | –
O=[N+]([O-])C(Br)(CO)CO | – | 31.8 µM (active)
CO[C@@H]1[C@H](OC(=O)NC(=O)CCl)CC[C@]2(CO2)[C@H]1[C@@]1(C)O[C@@H]1CC=C(C)C | inactive | –
CNC(=O)Oc1cccc2c1OC(C)(C)C2 | inactive | –
O=C(Nc1ccccc1)c1ccccc1I | inactive | –
Nc1ccc(Cl)cc1N | inactive | –
O=C1CCCO1 | inactive | –
Cc1cc(N=Nc2ccccc2C)ccc1N | – | 26.1 µM (active)
CC(C)(OOC(C)(C)c1ccccc1)c1ccccc1 | – | 38.5 µM (active)
CCCCC(CC)COC(=O)c1ccc(C(=O)OCC(CC)CCCC)c(C(=O)OCC(CC)CCCC)c1 (configuration not stated) | inactive | –
CC(C)N(Cc1ccccc1)C(=O)C(C)(C)C | inactive | –
Nc1ccc([N+](=O)[O-])cc1 | inactive | –

Target: Nucleoli Translocation, AR (gene 367) (UniProt P10275)
Test: UPITT_HCI_U2OS_AR_TIF2_Nucleoli_Agonist: University of Pittsburgh U2OS Androgen Receptor-Transcriptional Intermediary Factor 2 (AR-TIF2) Agonism High Content Imaging Assay for Nucleoli Translocation (AID 2283998)
Procedure, shortened: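 U2OS cells expressing RFP-tagged human AR and GFP-tagged TIF2; red fluorescence in nucleoli quantified by high-content imaging. Primary screen at 20 uM final (0.2% DMSO); concentration-response 0.195–50 uM (0.5% DMSO), fitted upward versus DMSO.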

SMILES | outcome | AC50
CC(C)(O)c1cnn2c(-c3ccc(F)c(-c4c(F)cccc4C#N)c3)cnc2n1 | inactive | –
C[C@]12C=CC3=C4CCC(=O)C=C4CC[C@H]3[C@@H]1CC[C@@H]2O | – | 0.00188 µM (active)
O=[N+]([O-])C(Br)(CO)CO | inactive | –
COC(=O)Nc1nc2ccccc2[nH]1 | inactive | –
CO[C@@H]1[C@H](OC(=O)NC(=O)CCl)CC[C@]2(CO2)[C@H]1[C@@]1(C)O[C@@H]1CC=C(C)C | inactive | –
O=C(Nc1ccccc1)c1ccccc1I | inactive | –
C[N+](C)(C)CC1CO1 (configuration not stated) | inactive | –
Nc1ccc(Cl)cc1N | inactive | –
Cc1cc(N=Nc2ccccc2C)ccc1N | – | 77.9 µM (active)

Target: Ratio of Nucleoli Translocation and Cytoplasm, AR (gene 367) (UniProt P10275)
Sequence (P10275 whole entry, looked up): as above
Test: UPITT_HCI_U2OS_AR_TIF2_Nucleoli_Cytoplasm_Ratio_Antagonist: University of Pittsburgh U2OS Androgen Receptor-Transcriptional Intermediary Factor 2 (AR-TIF2) Antagonism High Content Imaging Assay for Ratio of Nucleoli Translocation and Cytoplasm (AID 2283999);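 note: antagonists lower the DHT-driven ratio of nucleolar to cytoplasmic red signal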
Procedure, shortened: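 U2OS cells co-expressing RFP-tagged human AR and GFP-tagged TIF2, antagonist mode with DHT as baseline. Nucleolar-to-cytoplasmic red fluorescence ratio imaged by high-content microscopy; final compound 20 uM (0.2% DMSO) primary, 0.195–50 uM (0.5% DMSO) concentration-response.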

SMILES | outcome
O=[N+]([O-])C(Br)(CO)CO | inactive
CO[C@@H]1[C@H](OC(=O)NC(=O)CCl)CC[C@]2(CO2)[C@H]1[C@@]1(C)O[C@@H]1CC=C(C)C | inactive
CNC(=O)Oc1cccc2c1OC(C)(C)C2 | inactive
O=C(Nc1ccccc1)c1ccccc1I | inactive
C[N+](C)(C)CC1CO1 (configuration not stated) | inactive
Nc1ccc(Cl)cc1N | inactive
Cc1cc(N=Nc2ccccc2C)ccc1N | inactive
CC(C)(OOC(C)(C)c1ccccc1)c1ccccc1 | inactive
CCCCC(CC)COC(=O)c1ccc(C(=O)OCC(CC)CCCC)c(C(=O)OCC(CC)CCCC)c1 (configuration not stated) | inactive
CC(C)N(Cc1ccccc1)C(=O)C(C)(C)C | inactive
